High-throughput results as filed in PubChem.
An excerpt weighted towards active compounds, which were near 2.4% of everything screened.
D2 PAM-1 – human D2 receptor positive allosteric modulation | 360,000 compounds, 0.23% hits | DiscoveRx D2 beta-arrestin cells, luminescence, 90 min; 100% = 57 uM dopamine signal | potentiation, % (concentration not given with the values); in the data active = potentiation above about 50%; inconclusive = mostly about 30% to 49%
Target sequence (P14416 whole entry, looked up): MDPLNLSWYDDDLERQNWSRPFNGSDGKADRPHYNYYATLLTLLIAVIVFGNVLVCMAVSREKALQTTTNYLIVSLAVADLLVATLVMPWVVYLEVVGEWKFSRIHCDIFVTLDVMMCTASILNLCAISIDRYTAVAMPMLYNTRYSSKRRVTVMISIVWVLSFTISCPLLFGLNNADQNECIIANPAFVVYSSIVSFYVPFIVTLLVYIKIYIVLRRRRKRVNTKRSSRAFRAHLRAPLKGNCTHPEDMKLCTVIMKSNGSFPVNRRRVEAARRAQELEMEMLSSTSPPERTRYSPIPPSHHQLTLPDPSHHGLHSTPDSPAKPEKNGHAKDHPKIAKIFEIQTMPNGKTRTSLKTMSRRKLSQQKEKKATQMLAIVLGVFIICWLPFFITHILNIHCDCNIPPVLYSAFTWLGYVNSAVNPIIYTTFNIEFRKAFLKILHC
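PathHunter D2 cells, attached overnight at 37 deg C, received compound in DMSO plus dopamine at EC20 (50 nM final) for 90 min at 37 deg C. Beta-arrestin recruitment was read as luminescence after 1 h with detection reagent at ambient temperature.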
D2 antagonist – antagonizes the human D2 dopamine receptor. P14416. HEK293 TREx D2 cells, calcium flux, dopamine EC80. inhibition, % at 10 µM. 340,000 compounds, 2% hits. AID 485344; in the data active = inhibition above about 30%; inactive = below that, where a call was filed; also: 0% is about no effect
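Inhibition of EC80 dopamine-driven calcium flux, recorded kinetically, defines activity here; cells are a tetracycline-induced HEK293 T-REx line expressing force-coupled D2.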
D2 ag-1 – activates the human D2 dopamine receptor. 340,000 compounds, 0.53% hits. P14416. AID 485358. HEK293 T-REx D2 cells, calcium flux agonist mode. activation, % at 2 µM;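 active = activation over 3 SD above normal in the single-dose calcium agonist read, cut at about 30% in these data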; also: 0% is about no effect
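Agonism is scored from calcium flux in a force-coupled, inducible HEK293 cell line expressing D2, read kinetically for 180 s after compound addition against dopamine controls.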
D2 PAM-2 – positively modulates the human D2 dopamine receptor allosterically. P14416. HEK293 T-REx D2, calcium flux, EC20 dopamine potentiation. potentiation, % at 10 µM. 340,000 compounds, 0.34% hits;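 active = potentiation over 3 SD above the plate norm, cut at about 30% in these data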; also: 0% is about no effect
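Calcium flux readout, no-wash dye, 1 read/s. Inducible HEK293 Trex D2 line, overnight 30 C. Compound alone 180 s (agonist flags), then EC20 dopamine, another 180 s to score potentiation.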
D2 ag-2 – agonists of human D2 dopamine receptor (beta-arrestin) | activation, % (concentration not given with the values) | P14416 | AID 624465 | 360,000 compounds, 0.084% hits | DiscoveRx PathHunter D2 beta-arrestin, luminescence, 90 min; 100% = 57 uM dopamine signal; in the data active = activation above about 40%; inconclusive = between about 15% and that limit
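Agonist mode: compounds alone added to overnight-plated D2 PathHunter cells for 90 min at 37 C, with 57 uM final dopamine (EC100) defining full response. Beta-arrestin recruitment detected by chemiluminescent reagent, read after 1 h at ambient temperature.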
D3 ag – D3 receptor agonism confirmed, beta-arrestin readout | shares compounds with D2 ag-1 | DiscoveRx D3 beta-arrestin cells, luminescence, 90 min | Potency, µM (doses to about 76.9 µM), for inactives: at the top dose activation, most hits filed as activators | 2,300 compounds, 4% hits | AID 720506;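 also: potency is read from the fitted curve at half-maximal effect; 100% = dopamine control response; nearly all actives have a fitted effect of over 70% in size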
D2 ag-3 – D2 receptor agonism, beta-arrestin counterscreen; shares compounds with D2 ag-1; Potency, µM (series often up to 76.9 µM), inactives show at the highest dose activation, usual class: activators; DiscoveRx PathHunter D2 beta-arrestin, luminescence, 90 min; response scale: percent relative to full dopamine signal; 2,300 compounds, 5.9% hits; also: potency is read from the fitted curve at half-maximal effect; % of control where 0% means no effect; nearly all actives have a fitted effect of over 70% in size
The depositor's hits bear a star; ? = inconclusive; / = no result shown. Unless noted, calls follow the shape of the dose curve; as a rule, active = well fitted activation curve with a large enough effect; inconclusive = small, poorly fitted or top-dose-only effect; inactive = flat fitted curve, though single readings scatter.

SMILES	D2 PAM-1	D2 antagonist	D2 ag-1	D2 PAM-2	D2 ag-2	D3 ag	D2 ag-3
CCN(CC)CCCNC(=O)c1cc2c(=O)n(C)c3ccccc3c2n1C	-7.2	-25.3	0.4	-15.2	-2.3	/	/
OC(CSc1ccc(F)cc1)CN1CCN(c2ccccc2)CC1 (stereo not given)	-17.1	75.8*	79.6*	-23.5	?	-3.0%	19.7%
COc1cccc(OCC(O)CN2CCN(c3ccccc3)CC2)c1 (stereo not given)	-0.1	82.8*	79.0*	-24.4	?	?	?
CCOC(=O)N1CCN(C(=O)c2ccc(OC)c(OC)c2)CC1	-12.0	-12.6	-1.2	-4.2	-2.5	/	/
O=C(CN(Cc1ccc(F)cc1)C(=O)CNS(=O)(=O)c1ccc(F)cc1)NCC1CCCO1 (stereo not given)	4.0	9.2	3.5	-0.6	2.6	1.1%	-0.8%
CC(C)C(=O)Nc1ccc2c(c1)nc(CCN1CCN(c3ccccc3)CC1)n2C	-8.7	17.7	60.9*	-21.0	-1.8	?	7.6%
S=C(Nc1ccc(Cl)cc1)NC1CCCCC1	-5.5	-7.5	5.4	-3.6	0.0	/	/
Cc1ccc(Cn2c(=O)c3ccccc3n3c(CCC(=O)NCCN4CCOCC4)nnc23)cc1	-7.7	-11.1	62.7*	-27.2	5.0	-7.7%	-0.8%
Cc1cccc(OCCOCCSc2ncccn2)c1	4.6	8.3	-0.1	-1.3	-1.0	/	/
CC(CCN1CCN(c2ccccn2)CC1)c1ccccc1 (stereo not given)	4.4	62.7*	73.7*	-19.3	?	?	?
Cc1ccc(C)c(CNC(=O)CN2C(=O)CSc3ccc(S(=O)(=O)N(C)C)cc32)c1	/	/	-0.7	-2.4	/	/	/
c1ccc2c(-c3cc(NCc4ccncc4)n4nccc4n3)cccc2c1	-2.8	/	/	/	3.1	/	/
CCCCC(=O)Nc1ccc2c(c1)nc(CCN1CCN(c3ccccn3)CC1)n2C	-5.2	51.0*	66.7*	-23.8	13.7	?	?
O=C(O)CCc1nc2ccccc2c(=O)[nH]1	-4.7	20.8	28.6	-14.9	-1.5	-20.8%	-3.9%
O=C(COC(=O)CCc1c[nH]c2ccccc12)NCc1ccc2c(c1)OCO2	-1.4	-3.9	73.6*	-20.8	-4.7	-5.8%	1.0%
COc1ccc(CCNC(=O)CNCC(c2ccccc2)N(C)C)cc1OC (stereo not given)	-6.5	-1.9	32.6*	-14.1	7.0	7.7%	11.2%
OC(COc1ccc(CNCc2cccnc2)cc1)CN1CCc2ccccc2C1 (stereo not given)	-7.9	48.8*	54.3*	-20.6	1.0	3.8%	7.4%
CN(C)c1cc(Nc2ccc(O)cc2)c([N+](=O)[O-])c2nonc12	-3.8	-5.6	-1.5	8.8	-6.8	/	/
C=CCn1c(-c2sc3nc(C)cc(C)c3c2N)n[nH]c1=S	2.4	31.6*	-1.5	4.4	2.6	13.0%	-13.3%
CN(CCOc1ccccc1Cl)Cc1ccccc1	-3.2	84.7*	24.6	-28.1	2.1	?	-3.1%
CC[C@@H](C)[C@@H](C(=O)Nc1ccc(C)cc1)N1Cc2ccccc2C1=O	/	/	0.1	-4.9	/	/	/
CSCCC(NC(=O)c1ccc(Cl)cc1)C(=O)OCC(=O)N1CCCC1=O (stereo not given)	2.3	1.4	1.3	-10.9	-0.7	/	/
COc1ccc(NC(=O)c2ccc(CN3CCN(c4ccccc4)CC3)cc2)cc1OC	-6.4	70.8*	59.5*	-21.6	?	10.2%	?
O=C(NCC(c1ccc2c(c1)OCO2)N1CCN(c2ccccc2)CC1)C(=O)Nc1ccc(F)cc1 (stereo not given)	/	/	/	-18.1	/	/	/
